Screening data: PubChem, National Center for Advancing Translational Sciences (NCATS)
DT40 TDP1 CPT: growth inhibition of DT40 Tdp1-/-;hTDP1 cells with camptothecin (screen for TDP1 inhibitors); chicken DT40 Tdp1-/-;hTDP1 cells + 20 nM CPT, ATP luminescence, 48 h; Potency, µM (highest dose often 46.2 µM), for inactives: top-dose activity change, negative = growth inhibition, most hits filed as inhibitors; hit rate 12% among 420,000; AID 686979; also: potency is read from the fitted curve at half-maximal effect; % is scaled to controls: 0 for no effect and ±100 for the full control effect; nearly all actives have a fitted effect of over 55% in size
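Chicken DT40 Tdp1-/- cells complemented with human TDP1, 400 cells/well, exposed to compounds plus 20 nM camptothecin for at least 48 h at 37 C; viability read as ATP content by CellTiter-Glo luminescence.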
DRD3 agonist: D3 dopamine receptor (human) agonism; P35462; D3R DiscoveRx beta-arrestin cells, luminescence, 90 min; max activation, %; hit rate 0.58% among 410,000; in the data active = max activation above about 30%; also: 0% is about no effect
Target sequence (P35462 whole entry, looked up): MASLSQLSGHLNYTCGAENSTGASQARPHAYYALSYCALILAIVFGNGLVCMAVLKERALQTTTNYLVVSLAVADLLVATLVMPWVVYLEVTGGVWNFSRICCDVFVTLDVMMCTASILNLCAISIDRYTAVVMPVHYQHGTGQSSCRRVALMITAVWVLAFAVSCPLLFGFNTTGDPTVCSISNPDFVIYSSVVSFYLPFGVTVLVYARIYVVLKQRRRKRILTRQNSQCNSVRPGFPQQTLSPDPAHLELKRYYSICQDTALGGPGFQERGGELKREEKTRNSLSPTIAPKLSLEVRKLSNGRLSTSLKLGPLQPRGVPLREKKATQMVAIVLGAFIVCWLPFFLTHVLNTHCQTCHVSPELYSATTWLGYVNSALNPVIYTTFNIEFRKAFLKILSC
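Cells at 1500/well, incubated overnight, then treated with pinned compounds (dopamine as control) for 90 min at 37 degrees C. DiscoveRx reagent added for 30 - 60 minutes at room temperature; luminescence read.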
D3 antag: antagonists of human D3 dopamine receptor. P35462. D3R cells, DiscoveRx beta-arrestin luminescence, antagonist mode; stronger effect = lower value. max response, negative = inhibition, %. hit rate 2.5% among 360,000. AID 652054; in the data active = max response below about -50%; inconclusive = no clear call, values can overlap the other calls; also: % is scaled to controls: 0 for no effect and ±100 for the full control effect
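Cells expressing the human receptor were seeded at 1500 cells/well, incubated overnight at 37 degrees C in 5% CO2, then exposed to library compounds with dopamine controls for 90 minutes at 37 degrees C before luminescent detection.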
TDP1 cell noCPT: qHTS for Inhibitors of human tyrosyl-DNA phosphodiesterase 1 (TDP1): qHTS in cells in absence of CPT; DT40 Tdp1-/- hTDP1 cells, no CPT, ATP luminescence, 48 h; Potency, µM (doses to about 46.2 µM), without a hit: top-dose activity change, negative = growth inhibition, most hits filed as inhibitors; hit rate 15% among 420,000; AID 686978, 2013; also: potency is read from the fitted curve at half-maximal effect; % is scaled to controls: 0 for no effect and ±100 for the full control effect; nearly all actives have a fitted effect of over 55% in size
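Chicken DT40 Tdp1-/- cells stably complemented with human TDP1 were seeded at 400 cells/well with DMSO in place of 20 nM camptothecin. After compound pinning, cells grew at least 48 hr at 37 °C; viability read by CellTiter-Glo luminescence.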
IL1B secr inh: blocks inflammasome-driven IL-1 beta release. THP-1 LPS/ATP IL-1B secretion, AlphaLISA, 16 h; stronger effect = lower value. activity change, % at 57.5 µM. hit rate 4.7% among 360,000. AID 743279; in the data active = activity change below about -50%; inconclusive = mostly about -30% to -49%; also: % is scaled to controls: 0 for no effect and ±100 for the full control effect
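THP-1 cells pretreated 1 hr with compounds (up to 57.5 uM final), then stimulated with LPS (250 ng/mL final) plus ATP (1.25 mM final); secreted IL-1B measured by AlphaLISA after 16 hr, decreased signal indicating inhibition.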
ClpP mod: qHTS Assay for Activators of ClpP. ATP-dependent Clp protease proteolytic subunit (Bacillus subtilis (strain 168)), P80244. AID 651965, 2013. hit rate 1.9% among 340,000. Potency, µM (doses to about 57.5 µM), for inactives: top-dose activity change, negative = active. purified B. subtilis ClpP, FRET peptide cleavage, 20 min; active = well fitted falling curve with a large enough effect; inconclusive = small, poorly fitted or top-dose-only effect; inactive = no such curve, though single readings can be large or run the other way; also: potency is read from the fitted curve at half-maximal effect; the source files actives as falling curves though it sought activators and does not explain the sign; nearly all actives have a fitted effect of over 65% in size
Target sequence (P80244 whole entry, looked up): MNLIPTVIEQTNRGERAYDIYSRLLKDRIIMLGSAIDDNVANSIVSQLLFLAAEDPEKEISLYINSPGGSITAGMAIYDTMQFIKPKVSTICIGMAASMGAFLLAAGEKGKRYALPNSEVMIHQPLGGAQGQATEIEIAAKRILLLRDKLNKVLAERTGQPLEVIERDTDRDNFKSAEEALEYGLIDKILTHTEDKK
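ClpP 10 microg/mL final, pH 8 Tris/KCl buffer with BSA, glycerol, Tween-20; compound pinned in; FRET-FV substrate; RT 20 min; Ex320/Em430; ΔFRET vs ADEP 5.8 microM, DMSO, no enzyme.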
* = called active by the depositor; ? = inconclusive; · = no result given; [ ] = another dose, or the depositor's remark. Sampled rows, rich in hits. Any-hit rate of the full collection: about 21%. Unless noted, calls follow the shape of the dose curve; as a rule, active = well fitted inhibition curve with a large enough effect; inconclusive = small, poorly fitted or top-dose-only effect; inactive = flat fitted curve, though single readings scatter.

SMILES | DT40 TDP1 CPT | DRD3 agonist | D3 antag | TDP1 cell noCPT | IL1B secr inh | ClpP mod
Cn1c(=O)cnc2cnc(Oc3ccccc3)nc21 | 2% | · | · | -13% | · | ·
COc1ccc(-c2c3c(=O)n(C)c(=O)n(C)c3c3c(-c4ccccc4)nc4ccccc4n23)cc1 | -3% | 5 | · | 2.3µM* | · | ?
COC(=O)c1c(SCC(=O)Nc2cc(OC)cc(OC)c2)[nH]c2ccc(C)cc2c1=O | ? | -3 | · | ? | · | 0%
COc1ccc(-c2nnc(SCC(=O)Nc3ccccc3OC)o2)cc1 | ? | -22 | -29 | -28% | -1 | -1%
C[C@H]1Cn2cnc(C(=O)Nc3cccc(Cl)c3)c2C(=O)N1 | ? | -15 | -22 | 12µM* | -9 | 0%
CCOc1cc(C2c3c(oc4ccc(F)cc4c3=O)C(=O)N2Cc2ccc(C)cc2)ccc1O (centres undefined) | 1.3µM* | -6 | · | ? | · | -11%
CSc1cccc(NC(=S)NN(C)C)c1 | ? | 16 | 5 | 18µM* | 4 | ?
CC1CCCC(NC(=O)CN2C(=O)NC(C)(c3ccccc3)C2=O)C1C (centres undefined) | -6% | 4 | -20 | -11% | -2 | 1%
Cc1ccc(NS(=O)(=O)c2cc(C(=O)Nc3cccnc3)ccc2C)cc1 | 0% | -1 | -2 | ? | 0 | 0%
C=CCN(CC=C)Cc1cc(=O)oc2cc(C)ccc12 | -23% | 8 | -4 | ? | 7 | 4%
CC(=O)N(\C=C/C=C/C=C1\Sc2ccccc2C1=O)c1ccccc1 | 29µM* | 6 | 10 | 13µM* | 2 | ·
CCOc1nc(NCc2ccco2)nc(Nc2ccc(OC)cc2)n1 | ? | -1 | 17 | ? | -21 | 0%
Cn1c(SCC(=O)NCc2ccc(F)cc2)ncc(C(=O)Nc2ccccc2)c1=O | ? | -2 | 8 | ? | 30 | ?
COc1cc2c(c(OC)c1OC)-c1ccc(NCc3ccccc3)c(=O)cc1C(NC(C)=O)CC2 (centres undefined) | 0.92µM* | -2 | -9 | 0.92µM* | 85 | -10%
COc1ccccc1C1CN(Cc2cccc(C)n2)Cc2ccccc2O1 (centres undefined) | -30%[9.04 µM] | · | · | 16µM* | · | ·
NS(=O)(=O)c1ccc(CNC(=O)c2cc(-c3ccccn3)nc3ccc(Cl)cc23)cc1 | -30% | 3 | 15 | ? | 32 | ·
COc1ccccc1NC(=O)c1cc2c(CO)cnc(C)c2oc1=Nc1ccccc1 | ? | 2 | 21 | 8.2µM* | 48 | 0%
COc1ccc(S(=O)(=O)NCc2ccccn2)c(C)c1C | -14% | 1 | -23 | ? | -11 | ·
O=C(C=C1SCCS1)/C=C/c1ccco1 | ? | -9 | -13 | ? | -92* | -2%
Cc1ccc2nc(NC(=S)NC(=O)c3ccco3)sc2c1 | 5.2µM* | -6 | -13 | 3.3µM* | 12 | 2%
Cc1ccc(C(=O)NNC(=S)NC(=O)COc2ccccc2)cc1 | 15µM* | 3 | 10 | 6.5µM* | 33 | -6%
Cc1cc(NCCCN2CCOCC2)n2nc(C)c(-c3ccccc3)c2n1 | 16µM* | -4 | 0 | 16µM* | -14 | -13%
CC(C)(O)CCC(C)(C)O | 25% | 1 | 19 | 5% | 14 | 0%
COc1ccccc1NC(=S)NC1CCCCCCCCCCC1 | 10µM* | -8 | -79* | 21µM* | 5 | 0%
COc1cc(/C=C(\C#N)c2nc3ccccc3[nH]2)cc(Br)c1OCc1ccc(F)cc1 | ? | -3 | -12 | ? | 2 | -12%
SMILES | DT40 TDP1 CPT | DRD3 agonist | D3 antag | TDP1 cell noCPT | IL1B secr inh | ClpP mod
Cc1nn(C(C)(C)C)c(OC(=O)c2ccc3c(c2)OCO3)c1Sc1ccccc1 | ? | -14 | -22 | -25% | 4 | 32µM*
COc1cc(/C=N/NC2=NC(C)(C)Cc3ccccc32)cc(OC)c1OC | ? | -5 | -7 | 21µM* | -7 | ·
CCOc1cccc(C(=O)NC(=S)Nc2cccc(NC(=O)c3ccccc3Cl)c2)c1 | ? | -3 | -1 | 21µM* | ? | 1%
N#CCC(=O)Nc1ccc(C(=O)OCC(=O)C23CC4CC(CC(C4)C2)C3)cc1 | -29% | 6 | 7 | ? | 15 | -4%
CC(=O)Nc1ccc(NC(=O)c2cc(S(=O)(=O)N3CCCCC3)ccc2C)cc1 | -19% | 0 | -12 | -8% | 12 | 1%
S=C(NCCC(c1ccccc1)c1ccccc1)Nc1cccc(Cl)c1 | ? | -3 | 3 | 15µM* | 0 | -2%
COc1ccc(/C=C(\C#N)C(=O)NCC(c2ccc(F)cc2)N2CCOCC2)cc1 (centres undefined) | ? | -5 | 0 | -17% | 0 | 1%
O=C(Cn1c(=O)c2sccc2n(CC(=O)Nc2ccc(Cl)cc2Cl)c1=O)NCCc1ccccc1 | ? | -16 | · | -18% | · | 0%
O=C(CCCSc1nnc(Nc2ccccc2F)s1)N1CCOCC1 | -5% | -11 | -19 | ? | -20 | ·
COC1=CC(=O)OC(c2cccc(Cl)c2)C1 (centres undefined) | 7% | -5 | -6 | -13% | -11 | 2%
O=C(NCCN1CCC(n2c(=O)[nH]c3ccccc32)CC1)c1cccc2c1-c1ccccc1C2=O | ? | -14 | 0 | 21µM* | -95* | -9%
Cc1ccn2c(Nc3ccc4c(c3)OCCO4)c(-c3ccc(Cl)s3)nc2c1 | ? | -2 | · | -26% | · | 25µM*
O=C(O)c1nn(-c2ccccc2)nc1-c1nn(-c2ccccc2)nc1C(=O)O | -7% | 1 | ? | 1% | 3 | 25µM*
CN(C)S(=O)(=O)c1ccc(N2CCCC2)c(C(=O)NCC2CCCO2)c1 (centres undefined) | -12% | 15 | 9 | 5% | 4 | 1%
CCNC(=O)C1CCCN(C(=O)c2cc(C)oc2C)CC1 (centres undefined) | -1% | 10 | 22 | -21% | 23 | -1%
C#CCCC/C(=C\C(=O)N(C)[C@H](C(=O)N(C)[C@H](C(=O)N(C)[C@H](C(=O)N(C)[C@H](C(N)=O)C(C)C)C(C)C)C(C)C)C(C)C)OC | 21µM* | 10 | 14 | 18µM* | -19 | 1%
CCCCn1c(SCC(=O)Nc2cc(C)on2)nc2cc(S(N)(=O)=O)ccc21 | -14% | -10 | -17 | -4% | -17 | -3%
